# Bioassay records: PubChem, several laboratories
# Hits are enriched below; roughly 2.7% of the tested compounds scored in any of these assays.
# IDE cell activ – activators of human insulin-degrading enzyme in cells; P14735; HEK cells, FAbeta-B cleavage, fluorescence polarization; 0% vehicle, 100% cell-free pure enzyme wells; activation, % at 5.96 µM; 0.073% of 340,000 active; AID 493087;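 active means activation above the mean of all tested compounds plus 3 SD, set per screening campaign, cut at about 17% in these data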
# TMEM16A inh – mouse TMEM16A channel inhibition, primary screen | HEK293 TMEM16A/YFP iodide influx fluorescence, ionomycin | normalized B-score (activity score, 25-100; higher = stronger inhibition) at 10 µM | 1.2% of 310,000 active | AID 588511;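 active means ratio plate-corrected score three or more library SD toward inhibition, starting fluorescence score within five deviations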;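 further: score derived from kinetic fluorescence span divided by baseline fluorescence per well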
# CHT block – human CHT choline transport inhibition; CHT-expressing cells, membrane potential dye, choline response; active compounds read low; B-score at 10 µM; 0.86% of 310,000 active; AID 488975;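 active means B-score over 3 SD under the library average, and starting fluorescence ratio not unusually high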;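 further: choline stimulus applied at its EC90 after an EC20 pre-addition; B-score computed on integrated fluorescence ratio after choline addition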
# Target sequence (Q9GZV3 whole entry, looked up): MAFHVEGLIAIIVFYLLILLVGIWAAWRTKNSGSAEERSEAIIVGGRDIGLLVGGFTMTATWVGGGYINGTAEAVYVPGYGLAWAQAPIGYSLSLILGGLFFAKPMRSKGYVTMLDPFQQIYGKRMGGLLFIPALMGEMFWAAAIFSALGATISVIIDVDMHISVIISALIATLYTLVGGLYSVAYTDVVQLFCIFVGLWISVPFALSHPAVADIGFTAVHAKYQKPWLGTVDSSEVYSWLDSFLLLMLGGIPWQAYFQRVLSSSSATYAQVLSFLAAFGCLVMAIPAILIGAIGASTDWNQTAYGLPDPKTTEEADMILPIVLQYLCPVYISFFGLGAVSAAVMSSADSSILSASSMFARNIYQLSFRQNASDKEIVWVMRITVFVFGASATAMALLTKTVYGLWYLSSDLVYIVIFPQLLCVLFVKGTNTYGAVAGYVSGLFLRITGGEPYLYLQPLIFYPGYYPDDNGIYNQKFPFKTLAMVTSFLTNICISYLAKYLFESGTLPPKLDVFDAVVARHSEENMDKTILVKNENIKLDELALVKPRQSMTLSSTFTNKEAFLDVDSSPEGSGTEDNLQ
# IDE inh – cellular human IDE inhibition | P14735 | HEK cells, FAbetaB cleavage, fluorescence polarization | inhibition, % at 5.59 µM | 0.41% of 320,000 active | AID 434962;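 active means percent inhibition above the average of all tested compounds plus 3 SD, set per screening campaign, cut at about 16% in these data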;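 further: IDE supplied by intact live HEK cells; FP after avidin binding of uncleaved biotin substrate so inhibition keeps polarization high; 0% = DMSO wells and 100% = 60 µM reference IDE inhibitor Ii1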
# ANO1 activ – activates or potentiates the mouse TMEM16A chloride channel; Q8BHY3; HEK293 TMEM16A/YFP-H148Q/I152L, iodide quench fluorescence; active compounds read low; B-score at 10 µM; 0.3% of 340,000 active;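 active means fluorescence-ratio B-score plate-corrected deviation score at least 3 library SD below zero, with starting fluorescence score within 5 deviations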;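 further: channel opened by trigger with iodide after compound preincubation; score built on the fluorescence ratio of max minus min over baseline; more negative score means more quench and so TMEM16A activation or potentiation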
# CHT allo act – human CHT allosteric activation. Q9GZV3. CHT-expressing cells, membrane potential dye, choline EC20; active compounds read high; LV-AA mutant CHT in HEK293 cells. B-score at 10 µM. 0.49% of 310,000 active. AID 488977;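 active means initial fluorescence not abnormally high and integrated response B-score, plate-corrected, over 3 SD above library mean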
# CHT act confirm – confirmation of human choline transporter (CHT) activators. shares compounds with CHT allo act. CHT-expressing cells, membrane potential dye fluorescence (FDSS); % of choline EC20–EC90 response window; HEK293 expressing CHT LV-AA mutant; choline added at its EC20. activation, % at 10 µM. 91% of 2,500 active. AID 504833;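 active means primary screen active, with duplicate mean activation above negative control mean plus 3 SD, cut at about 11% in these data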
# HEK293 MP dye – counter-screen for CHT activators: effect in parental HEK293 cells; shares compounds with CHT allo act; ratio readout change at 10 µM, hits read low; membrane potential dye fluorescence (FDSS); measured after EC20 choline addition; 62% of 2,500 active;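 active means duplicate-averaged ratio beyond 3 SD from buffer wells, up or down, though filed actives are nearly all decreases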
# An asterisk follows results filed as active; i = inactive; x = no result shown.
SMILES,IDE cell activ,TMEM16A inh,CHT block,IDE inh,ANO1 activ,CHT allo act,CHT act confirm,HEK293 MP dye
COc1ccc(NC(=S)NC(C)c2ccncc2)cc1OC (centres undefined),6,i,i,-2,i,i,18*,i
COc1ccc(Cl)cc1C(=O)NNC(=O)CCNS(=O)(=O)c1ccccc1,5,x,x,0,i,x,x,x
CC(C)CCn1c(NCCN(C)C)nc2c1c(=O)[nH]c(=O)n2C,-3,i,i,4,i,i,26*,-41*
CCCCN(CC)C(=S)Nc1ccc2nc(N3CCN(C)CC3)cc(C)c2c1,-3,i,i,1,i,i,26*,-26*
CN1CCN(c2nc(-c3cccnc3)nc3ccccc23)CC1,0,i,i,1,i,7.3*,42*,-88*
COc1ccc(-n2c(-c3ccc(Cl)cc3)c[n+]3c2CCCCC3)cc1,4,i,i,5,i,12*,44*,i
CCCCc1n(CC(=O)c2ccc(Cl)cc2)c2ccccc2[n+]1C,-2,i,i,0,i,i,14*,i
COc1ccc(C(=O)NNC(=S)NC(=O)c2ccco2)cc1,-1,i,i,0,i,i,x,x
Cc1nn(-c2ccccc2)c(N)c1Sc1ccc([N+](=O)[O-])cc1,-2,i,i,7,i,6.9*,36*,i
COc1cc(N)c(C(O)c2nccc3cc(OC)c(OC)cc23)cc1OC (centres undefined),3,i,i,0,i,i,70*,-51*
Cc1cc(C)c(C)c(S(=O)(=O)NCC(=O)Nc2ccccc2F)c1C,0,x,x,x,i,x,x,x
CC(=O)N1CCC(=NNc2ccnc3cc(Cl)ccc23)CC1,-6,i,i,-1,i,i,41*,-24*
Cc1ccc(C(=O)C2=C(O)C(=O)N(c3ncccn3)C2c2ccccc2F)o1 (centres undefined),2,i,i,3,i,i,x,x
Cc1ccc(NC(=O)c2ccc3c(c2)CCN3S(C)(=O)=O)c(C)c1,2,i,i,5,i,i,x,x
N=C(N)c1ccc(O)cc1,5,i,i,-5,i,i,x,x
Cc1cc(C)cc(NC(=O)C(=O)NCCCN2CCCC2=O)c1,2,i,i,2,i,i,x,x
COc1ccc(C(=O)OCC(=O)Nc2ccc(Cl)c(C(F)(F)F)c2)c(OC)c1OC,0,i,i,2,i,7.6*,4,i
Cc1ccc(C#CC[N+]2(CC#Cc3ccc(C)cc3)CCCCC2)cc1,2,i,i,-9,i,8.7*,18*,i
O=C(NC1CCCCC1)C(c1ccco1)N(Cc1cccnc1)C(=O)C1COc2ccccc2O1 (centres undefined),3,i,i,-2,i,i,13*,i
O=C(CSc1nnc(Cc2cccs2)n1C1CCCCC1)N1CCCc2ccccc21,4,i,i,4,i,6.4*,31*,i
CCOc1ccc(C(=O)N2CCN(Cc3ccccc3)CC2)cc1OCC,4,x,x,x,i,x,x,x
C=CCOc1ccc(/C=C/C(=O)OCC(=O)NCc2cccs2)cc1,-2,i,i,-6,i,i,x,x
CC(=O)Nc1ccc(S(=O)(=O)N(C)CC(=O)OC2CCCCC2=O)cc1 (centres undefined),5,x,x,7,x,x,x,x
COc1ccc(-c2csc3nc(C)nc(N4CCC(C)CC4)c23)cc1OC,3,i,i,-10,i,i,47*,i
C/C(=N\NC(=O)c1c(C)nc2ccccn12)c1ccc(C(C)(C)C)cc1,-6,i,i,3,i,i,x,x
SMILES,IDE cell activ,TMEM16A inh,CHT block,IDE inh,ANO1 activ,CHT allo act,CHT act confirm,HEK293 MP dye
COc1ccccc1NC(=O)C(C)OC(=O)CCNS(=O)(=O)c1cccc(C(F)(F)F)c1 (centres undefined),7,x,x,-2,i,x,x,x
c1ccc(-c2nc(NCc3ccco3)c3ccccc3n2)nc1,-2,i,i,0,i,7*,42*,-46*
Cc1ccccc1-c1nc(CN2CCC(C(=O)NCCCN3CCOCC3)CC2)c(C)o1,8,i,i,3,i,i,40*,-26*
CC1(C)Cc2c(sc3c2C2=NCCN2C=N3)CS1,1,i,i,5,i,9.5*,34*,-62*
NS(=O)(=O)c1ccc(NC(=O)COC(=O)CN2C(=O)C3CC=CCC3C2=O)cc1 (centres undefined),-3,x,x,5,i,x,x,x
COc1ccc(N2CCN(C(c3cc(OC)ccc3OC)c3nnnn3Cc3ccco3)CC2)cc1 (centres undefined),-7,i,i,1,i,7.4*,21*,i
CN1C2=NCCN2C(=O)c2ccccc21,-3,i,i,-1,i,9.4*,29*,-52*
O=c1cc(-c2ccncc2)oc2ccccc12,5,i,i,3,i,i,46*,-49*
COc1ccccc1CN(Cc1cc2c(C)ccc(C)c2[nH]c1=O)Cc1nnnn1Cc1ccco1,-2,i,i,0,i,6.4*,17*,i
Cn1c(=O)[nH]c(=O)c2c1nc(N1CCCCC1)n2CCSc1ncccn1,0,i,i,1,i,8*,18*,-24*
O=C(O)CCCCCCCCCCP(=O)(c1ccccc1)c1ccccc1,5,i,i,0,i,i,x,x
Cc1ccc2c(c1)N(CC(=O)NCC(C)c1ccccc1)C(=O)c1cccnc1O2 (centres undefined),4,i,i,-1,i,i,x,x
Cc1cccc(S(=O)(=O)Nc2ccc3c(c2)OCCO3)c1,0,i,i,5,i,i,x,x
CCOC(=O)N1CCC(NC(=O)Cn2nc(Cc3ccncc3)c3ccccc3c2=O)CC1,4,i,i,4,i,i,x,x
CCN1CCN(c2c(Cl)cccc2NC(=O)c2ccc([N+](=O)[O-])cc2)CC1,4,i,i,-3,i,12*,53*,-67*
